Results from PubChem BioAssay (NCI).
Compounds without any hit were thinned out: in the full panel of roughly 83,000, 20% have a hit.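 Results are percent growth after 48 hours of single-concentration exposure. 100 means growth as in untreated cells, lower positive values show inhibition; negative values down to -100 show cell death.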 A number with no mark means an inactive call. Activity calls are given as the source filed them. The calls were made as follows: active = growth percent below 10; inactive = the rest.

Experiments:
Test in all cases: NCI-60 one-dose screen, 48 h (100 = growth as untreated, 0 = no growth, -100 = all killed)
Details in all cases: 10 µM unless noted
HCT-15 colon = system: HCT-15 colon
HT29 colon = system: HT29 colon
SNB-75 CNS = system: SNB-75 CNS
SNB-19 CNS = system: SNB-19 CNS
U251 CNS = system: U251 CNS
PC-3 prostate = system: PC-3 prostate
SK-MEL-5 melanoma = system: SK-MEL-5 melanoma
UACC-62 melanoma = system: UACC-62 melanoma
LOX IMVI melanoma = system: LOX IMVI melanoma
SK-MEL-2 melanoma = system: SK-MEL-2 melanoma
EKVX NSCLC = system: EKVX NSCLC
SN12C renal = system: SN12C renal
UO-31 renal = system: UO-31 renal
TK-10 renal = system: TK-10 renal
ACHN renal = system: ACHN renal
CAKI-1 renal = system: CAKI-1 renal
A498 renal = system: A498 renal
CCRF-CEM leukemia = system: CCRF-CEM leukemia
MOLT-4 leukemia = system: MOLT-4 leukemia
SK-MEL-28 melanoma = system: SK-MEL-28 melanoma

SMILES: O=C(CBr)CN1C(=O)c2ccccc2C1=O
- growth (HCT-15 colon): 110%
- growth (HT29 colon): 99.9%
- growth (SNB-75 CNS): 93.5%
- growth (SNB-19 CNS): 115%
- growth (U251 CNS): 101%
- growth (PC-3 prostate): 102%
- growth (SK-MEL-5 melanoma): 111%
- growth (UACC-62 melanoma): 102%
- growth (LOX IMVI melanoma): 94.7%
- growth (SK-MEL-2 melanoma): 108%
- growth (EKVX NSCLC): 107%
- growth (SN12C renal): 109%
- growth (UO-31 renal): 88.8%
- growth (TK-10 renal): 100%
- growth (ACHN renal): 104%
- growth (CAKI-1 renal): 98.6%
- growth (A498 renal): 88.2%
- growth (CCRF-CEM leukemia): 111%
- growth (MOLT-4 leukemia): 104%

SMILES: COc1ccc(Cc2cnc(NC(=O)c3sc4ccccc4c3Cl)s2)cc1
- growth (HCT-15 colon): 15.9%
- growth (HT29 colon): 8.15% (active)
- growth (SNB-75 CNS): 9.6% (active)
- growth (SNB-19 CNS): 50.7%
- growth (U251 CNS): 20.8%
- growth (PC-3 prostate): 31.5%
- growth (SK-MEL-5 melanoma): 27.8%
- growth (UACC-62 melanoma): 35.7%
- growth (LOX IMVI melanoma): 45.9%
- growth (SK-MEL-2 melanoma): 43.9%
- growth (EKVX NSCLC): 40.8%
- growth (SN12C renal): 28.7%
- growth (UO-31 renal): 48.4%
- growth (TK-10 renal): 63.1%
- growth (ACHN renal): 41.3%
- growth (CAKI-1 renal): 41.9%
- growth (A498 renal): 21.3%
- growth (CCRF-CEM leukemia): 21%
- growth (MOLT-4 leukemia): 14.8%

SMILES: Cn1c(/C=C/[N+](=O)[O-])cc2ccccc21
- growth (HCT-15 colon): -56.7% (active)
- growth (HT29 colon): -53.2% (active)
- growth (SNB-75 CNS): 44.3%
- growth (SNB-19 CNS): 57.7%
- growth (U251 CNS): -72.1% (active)
- growth (PC-3 prostate): 7.59% (active)
- growth (UACC-62 melanoma): 42.2%
- growth (LOX IMVI melanoma): -79.7% (active)
- growth (SK-MEL-28 melanoma): 73.3%
- growth (SK-MEL-2 melanoma): 11.2%
- growth (EKVX NSCLC): 46.1%
- growth (SN12C renal): 43.7%
- growth (UO-31 renal): -56.9% (active)
- growth (TK-10 renal): 57.7%
- growth (ACHN renal): -29.7% (active)
- growth (CAKI-1 renal): 82.8%
- growth (A498 renal): -20% (active)
- growth (CCRF-CEM leukemia): 30.1%
- growth (MOLT-4 leukemia): 26.7%

SMILES: O=C1CC2C=CCN2C=C1NC(=O)C1CCCCC1 (stereo not given)
- growth (HCT-15 colon): 98%
- growth (HT29 colon): 97.7%
- growth (SNB-75 CNS): 87.3%
- growth (SNB-19 CNS): 111%
- growth (U251 CNS): 97.9%
- growth (PC-3 prostate): 94.8%
- growth (UACC-62 melanoma): 108%
- growth (LOX IMVI melanoma): 96.9%
- growth (SK-MEL-28 melanoma): 107%
- growth (SK-MEL-2 melanoma): 101%
- growth (EKVX NSCLC): 92.1%
- growth (SN12C renal): 110%
- growth (UO-31 renal): 94.9%
- growth (TK-10 renal): 90.6%
- growth (ACHN renal): 105%
- growth (CAKI-1 renal): 97.7%
- growth (A498 renal): 128%
- growth (CCRF-CEM leukemia): 122%
- growth (MOLT-4 leukemia): 99.5%

SMILES: COc1ccc(/C(C)=C(\c2ccc(Cl)cc2)c2ccc(OCCN3CCCC3)cc2)cc1
- growth (HCT-15 colon): 7.96% (active)
- growth (HT29 colon): -18.1% (active)
- growth (SNB-75 CNS): 91.4%
- growth (SNB-19 CNS): 52.1%
- growth (U251 CNS): 19.4%
- growth (PC-3 prostate): 32.7%
- growth (UACC-62 melanoma): -0.373% (active)
- growth (LOX IMVI melanoma): -46.5% (active)
- growth (SK-MEL-28 melanoma): -16.8% (active)
- growth (SK-MEL-2 melanoma): 40.6%
- growth (EKVX NSCLC): 61.2%
- growth (SN12C renal): 66.5%
- growth (UO-31 renal): 35.2%
- growth (TK-10 renal): 69.5%
- growth (ACHN renal): 60.1%
- growth (CAKI-1 renal): 24.4%
- growth (A498 renal): 79.1%
- growth (CCRF-CEM leukemia): 29.1%
- growth (MOLT-4 leukemia): 23.4%
